High-throughput results deposited in PubChem BioAssay by National Center for Advancing Translational Sciences (NCATS).
Hits are enriched below; roughly 2.3% of the tested compounds scored in any of these assays.
A549 tox-1 = A549 cytotoxicity, counter-screen for Nrf2 inhibitors; A549 ARE-Fluc cells, CellTiter-Fluor viability, 18-24 h; Potency, µM (titrated, usually from 46 µM), usual class: inhibitors; hit rate 0.16% among 390,000
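Cytotoxicity counterscreen: CellTiter-Fluor fluorescence was measured in A549 ARE_Fluc cells after 18-24 h of compound exposure in a concentration series. The subsequent BugLite luminescent read reports ARE-luciferase activity.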
Nrf2 inh = blocks Nrf2 signaling; A549 ARE-Fluc reporter, luciferase luminescence, 18-24 h; Potency, µM (titrated, usually from 46 µM), most hits filed as inhibitors; hit rate 2.1% among 360,000; AID 504444; note: nearly all actives have a fitted effect of over 60% in size
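In this cell-based qHTS, ARE-driven firefly luciferase in A549 cells reports Nrf2 activity; the luminescent signal after BugLite lysis is the measured value, with a prior CellTiter-Fluor read for cell health.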
IDH1 R132H inh = human IDH1 R132H inhibition. IDH1-R132H enzyme, NADPH consumption, diaphorase/resazurin fluorescence. Potency, µM (highest dose often 76.6 µM), hits mostly inhibitors. hit rate 0.093% among 390,000. AID 602179; note: nearly all actives have a fitted effect of over 65% in size
Target sequence (O75874 whole entry R132H, stated change not applied): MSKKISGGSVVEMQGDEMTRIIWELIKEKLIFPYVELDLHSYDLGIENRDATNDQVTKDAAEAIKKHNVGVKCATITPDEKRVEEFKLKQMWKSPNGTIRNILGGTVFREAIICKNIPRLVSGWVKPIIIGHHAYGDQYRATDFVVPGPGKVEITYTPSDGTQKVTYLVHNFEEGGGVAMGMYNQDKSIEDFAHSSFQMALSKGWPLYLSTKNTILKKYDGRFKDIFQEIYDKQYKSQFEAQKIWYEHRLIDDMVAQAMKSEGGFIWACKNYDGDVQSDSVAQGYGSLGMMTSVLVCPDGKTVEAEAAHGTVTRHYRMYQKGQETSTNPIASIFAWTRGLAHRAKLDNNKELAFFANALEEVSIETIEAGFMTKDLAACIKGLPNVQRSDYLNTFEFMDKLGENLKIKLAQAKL
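IDH1-R132H (0.5 ug/mL dispensed) in pH 7.5 Tris buffer was preincubated 30 min with compound, then given a substrate mix of 0.016 mM NADPH and 2 mM alpha-KG for 80 min at room temperature; remaining NADPH was read by diaphorase/resazurin fluorescence.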
Giardia kill = kills Giardia lamblia; hit rate 0.15% among 340,000; AID 540267; activity change, % at 7.66 µM, hits read low; Giardia lamblia trophozoite viability; in the data active = activity change below about -80%; inconclusive = between about -30% and that limit;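 note: parasites exposed to compound for two days anaerobically before the ATP read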
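Anaerobic 48 hrs incubation at 37 deg C of 100 trophozoites/well with test compounds; ATPLite 1-Step luminescence, 15-30 min RT, reports cellular ATP as viability.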
Nrf2 activator = activators of Nrf2 (ARE) signaling; AID 624171; hit rate 0.31% among 410,000; AREc32 ARE-luciferase reporter (MCF7-derived line), luminescence, 24 h; Potency, µM (top dose mostly 46.1 µM), most hits filed as activators; note: nearly all actives have a fitted effect of over 65% in size
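ARE activation measured as luciferase luminescence (Steady-Glo, 30 min RT) in AREc32_Fluc cells after 24 hr compound exposure at 37 deg C, 5% CO2; cells seeded overnight at 1000/well in OPTI-MEM, 5% FBS.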
Apoferritin bind = candidate novel general anesthetic via apoferritin binding; Potency, µM (highest dose often 77.5 µM), usual class: inhibitors; apoferritin/1-aminoanthracene competitive binding, fluorescence; hit rate 0.074% among 350,000; P02791; note: nearly all actives have a fitted effect of over 20% in size
Target sequence (P02791 2-175 limits assumed): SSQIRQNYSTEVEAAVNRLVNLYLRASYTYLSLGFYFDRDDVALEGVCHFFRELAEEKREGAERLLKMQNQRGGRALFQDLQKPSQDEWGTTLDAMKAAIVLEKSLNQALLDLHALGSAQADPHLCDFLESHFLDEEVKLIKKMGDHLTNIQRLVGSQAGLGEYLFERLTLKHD
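Concentration-response curves derived by four-parameter Hill fitting of normalized fluorescence, where compounds displaced 1-AMA from 10 uM horse apoferritin following a brief 10 min room-temperature incubation; propofol titration acted as positive control.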
FLuc counter 3 = blocks purified firefly luciferase in Nrf2 counterscreen; shares compounds with Nrf2 inh; purified firefly luciferase, luminescence inhibition; Potency, µM (doses to about 57.5 µM), usual class: inhibitors; hit rate 4% among 1,400; AID 720522; note: nearly all actives have a fitted effect of over 65% in size
A549 tox-2 = A549 cytotoxicity, Nrf2 inhibitor counterscreen | shares compounds with Nrf2 inh | A549 ARE-Fluc cells, cytotoxicity counterscreen | Potency, µM (highest dose often 46.1 µM), hits mostly inhibitors | hit rate 2% among 1,400;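 note: cells exposed to compounds for 18 to 24 hours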
ARE-Fluc inh = reduces Nrf2 ARE reporter signal in A549 cells. hit rate 74% among 1,400. Potency, µM (series often up to 46.1 µM), hits mostly inhibitors. AID 720524. shares compounds with Nrf2 inh. A549 ARE-firefly luciferase reporter, luminescence; note: nearly all actives have a fitted effect of over 65% in size
Of the large screens only hits and unclear results are named; the others gave an inactive call (follow-up assays come after a bar, where shown). Unless noted, calls come from the whole dose curve; as a rule, active = well fitted curve in the direction sought with a large enough effect; inconclusive = small, poorly fitted or top-dose-only effect, or another doubt; inactive = no such curve, though single readings can be large; an effect the other way counts as inactive or inconclusive.

CC(OC(=O)/C=C/c1ccc2ccccc2n1)C(=O)N(C)c1ccccc1 (stereo unspecified)	none (no result: Apoferritin bind)
CN(C)S(=O)(=O)c1cccc(NC(=O)c2cncc(Br)c2)c1	none
CCc1c(C)nc2ncnn2c1NCCc1ccc(Cl)cc1	Nrf2 inh 7.3µM | FLuc counter 3 inactive | A549 tox-2 inactive | ARE-Fluc inh 4.6µM
CSc1ccccc1OCc1cc(C(=O)NCc2ccc(C)s2)no1	Apoferritin bind inconclusive
CC12CC(c3ccccc3O1)N(C(=O)c1ccco1)C(=S)N2c1ccccc1 (stereo unspecified)	A549 tox-1 inconclusive, Nrf2 inh 8.2µM | FLuc counter 3 inactive | A549 tox-2 inactive | ARE-Fluc inh inactive
Cc1ccc(CNC(=O)CN2C(=O)CCc3cc(S(=O)(=O)N4CCCCC4)ccc32)cc1	none (no result: Nrf2 inh, Giardia kill)
c1ccc(-c2nnc(-c3ccccn3)nc2NC2CCCCC2)cc1	A549 tox-1 inconclusive, Nrf2 inh 1.8µM | FLuc counter 3 inactive | A549 tox-2 inconclusive | ARE-Fluc inh 4.1µM
Cc1ccc(-c2cc(C(=O)N/N=C/c3ccccc3O)n[nH]2)o1	none
COC(=O)c1c(C)[nH]c(C(=O)/C=C/c2ccccc2)c1C	Nrf2 inh inconclusive
Cc1cc(Cl)c(S(=O)(=O)NC2CCCC2)cc1OCC(=O)NC1CCCCC1	Nrf2 inh 6.5µM | FLuc counter 3 inactive | A549 tox-2 inactive | ARE-Fluc inh 7.3µM
COc1ccc2c(c1)c(C)cc[n+]2Cc1ccccc1	Nrf2 inh 6.5µM | FLuc counter 3 inactive | A549 tox-2 inactive | ARE-Fluc inh 10µM
COc1cc(CN2C[C@@H](CO)O[C@@H](n3cnc4c(NCCCO)ncnc43)C2)cc(OC)c1OC	none (no result: A549 tox-1, Nrf2 inh, IDH1 R132H inh, Giardia kill, Apoferritin bind)
Cc1nc2c(-c3ccccc3)c(C)[nH]n2c(=O)c1Cc1ccc(C(C)C)cc1	A549 tox-1 inconclusive, Nrf2 inh 4.6µM (no result: Giardia kill) | FLuc counter 3 inactive | A549 tox-2 inactive | ARE-Fluc inh 5.8µM
N#Cc1ccc(N2CCN(c3ccc(F)cc3)CC2)cc1	Nrf2 inh inconclusive | FLuc counter 3 inactive | A549 tox-2 inactive | ARE-Fluc inh inactive
Cc1cc(Cl)c(S(=O)(=O)N2CCSCC2)cc1OCC(=O)NC1CCCCC1	A549 tox-1 inconclusive, Nrf2 inh 6.5µM | FLuc counter 3 inactive | A549 tox-2 inactive | ARE-Fluc inh 4.6µM
NCCCN(Cc1ccc(Cl)cc1)c1ccc(Br)cn1	Nrf2 inh inconclusive (no result: IDH1 R132H inh, Nrf2 activator, Apoferritin bind)
Cn1cccc1C(=O)NC(=O)COC(=O)CNC(=O)c1ccc(Cl)cc1Cl	Nrf2 inh 2.6µM, Apoferritin bind inconclusive | FLuc counter 3 inconclusive | A549 tox-2 inactive | ARE-Fluc inh 7.3µM
Cc1onc(-c2ccccc2)c1C(=O)NC(=S)NNC(=O)c1ccc(O)cc1O	Nrf2 inh 7.3µM | FLuc counter 3 inactive | A549 tox-2 inactive | ARE-Fluc inh 5.8µM
CC(=O)Nc1ccccc1NS(=O)(=O)c1ccccc1NO	Nrf2 inh inconclusive (no result: IDH1 R132H inh, Nrf2 activator, Apoferritin bind)
Cc1ccc(CNC(=O)Cc2ccc(NC(=O)N3CCSc4ncccc43)cc2)cc1	none (no result: Giardia kill)
COC(=O)c1c(C)oc2ccc(N(C(=O)Oc3ccccc3)S(=O)(=O)c3ccc(C(C)(C)C)cc3)cc12	Nrf2 inh 2.3µM (no result: Giardia kill) | FLuc counter 3 inactive | A549 tox-2 inactive | ARE-Fluc inh 5.2µM
CC1=C(C(=O)Nc2ccc(Cl)cc2)C(c2ccccc2C)n2ncc(C(=O)Nc3ccc(C)cc3)c2N1 (stereo unspecified)	none (no result: Giardia kill)
CNc1c(Br)cc(C(O)C2=CCc3ccccc32)cc1Br (stereo unspecified)	none (no result: A549 tox-1, Nrf2 inh, IDH1 R132H inh, Giardia kill, Nrf2 activator, Apoferritin bind) | FLuc counter 3 inactive | A549 tox-2 inactive | ARE-Fluc inh 4.6µM
CCN1CCS/C1=C\C=C\C1=[N+](CC)CCS1	A549 tox-1 inconclusive, Nrf2 inh 1.6µM | FLuc counter 3 inactive | A549 tox-2 inconclusive | ARE-Fluc inh 6.5µM
O=C(Nc1ccc(F)cc1)c1ccc(Cn2nc(N3CCN(c4ccccc4)CC3)ccc2=O)o1	A549 tox-1 inconclusive, Nrf2 inh 8.2µM (no result: Giardia kill) | FLuc counter 3 inactive | A549 tox-2 inactive | ARE-Fluc inh 2.6µM
Cc1ccc(-c2nnc(SCC(=O)NC3CCCC3)nc2-c2ccc(C)cc2)cc1	A549 tox-1 inconclusive, Nrf2 inh 1.8µM (no result: Giardia kill) | FLuc counter 3 inactive | A549 tox-2 inactive | ARE-Fluc inh inactive
O=C(Nc1ccc(C(=O)NC2CCCCC2)cc1)c1cccnc1	Nrf2 inh inconclusive | FLuc counter 3 inactive | A549 tox-2 inactive | ARE-Fluc inh inconclusive
COc1ccc(-c2noc(-c3ccc(NCc4ccco4)c([N+](=O)[O-])c3)n2)cc1	none (no result: Giardia kill)
Cc1ccccc1-n1nc(C)c2cc(C(=O)N3CCN(S(=O)(=O)c4ccc(F)cc4)CC3)sc21	none (no result: Nrf2 inh)
CCOc1ccc(S(=O)(=O)N(C(C)=O)c2ccc3oc(C)c(C(=O)OC)c3c2)cc1	Nrf2 inh 2.1µM (no result: Giardia kill) | FLuc counter 3 inactive | A549 tox-2 inactive | ARE-Fluc inh 23µM
CN(CCc1ccccc1)C(=O)c1ccc(NC(=O)Cc2cccc(NC(=O)C3CCN(C(=O)CCc4ccccc4)CC3)c2)cc1	none (no result: Apoferritin bind)
Cc1nn(C)cc1C(=O)Nc1cc(Oc2ccc(Cl)cc2)cc([N+](=O)[O-])c1	A549 tox-1 inconclusive (no result: Nrf2 inh)
